From PubChem BioAssay AID588335 (The Scripps Research Institute Molecular Screening Center, 2011)
Among all 360,000 compounds or so, about 4,500 (1.2%) were called active. The list comes from a sample in which actives are over-represented; it also holds similar structures and randomly drawn compounds. A number with no mark means an inactive call. Cut-off read from the data, not from the text of the source: active = inhibition above about 30%; inactive = the rest.

Assay: GDH-TPI coupling enzyme inhibitors, primary screen, artefact control for M. tuberculosis FBA inhibitor project, biochemical, absorbance, full deck (AID 588335);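 note: 0% = DMSO wells and 100% = wells lacking the enzyme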
Conditions: GDH-TPI coupled enzyme counterscreen, NADH absorbance; at 4.8 µM; hits give high values
COC(=O)c1[nH]c2ccc(Br)cc2c1NC(=O)Oc1ccccc1 showed an inhibition of 8.96%. In the case of O=C(CCn1c(=S)[nH]c2cc3c(cc2c1=O)OCO3)NCc1ccc(Cl)cc1, the inhibition was 20.7%. For O=C(Nc1cc(C(F)(F)F)ccc1Cl)c1cc2nc3c(c(C(F)(F)F)n2n1)CCCC3, the inhibition was -11.5%. In the case of Cc1ccc(/C=N/NC(=O)c2cc3ccccc3cc2O)o1, the inhibition was 34.5% (active). Molecule O=C(O)CC(c1ccccc1F)N1Cc2ccccc2C1=O (stereo not given) has an inhibition of -3.95%. With CCc1ccc(Nc2ncc3c(n2)CC(c2ccco2)CC3=O)cc1 (stereo not given) the inhibition was 37.7% (active). Work on CC1=C(C(=O)Nc2cc(C)ccn2)C(c2cnn(C)c2)C2=C(CC(c3ccccc3)CC2=O)N1 (stereo not given) yielded an inhibition of 16.7%. Cc1ccc(NC(=O)c2nc[nH]c2C(=O)N2CCCCC2)c(C(=O)c2ccccc2)c1 showed an inhibition of 16.6%. COc1ccccc1C1=CC(=O)CCC1 gave an inhibition of 10.9%. CCOC(=O)C(Sc1ncc(C#N)c(N)n1)C(C)C (stereo not given) showed an inhibition of 5.66%. Molecule O=c1[nH]c(=S)n(C2CC2)c(O)c1/C=N/N1CCOCC1 has an inhibition of 16.2%. In the case of CCCCCCCCn1c2c(c(=N)c3c1CCC3)CCCC2, the inhibition was -7.26%. COc1ccccc1CC(=O)Nc1ccc(S(=O)(=O)N2CCCC2)cc1 gave an inhibition of 3.02%. COc1ccc(-c2ccc(OC(=O)NC3CCS(=O)(=O)C3)cc2)cc1 (stereo not given) gave an inhibition of -7.23%. For O=C(Nc1ccc(N2CCOCC2)cc1)c1cccc2c(-c3ccc(F)c(F)c3)coc12, the inhibition was 1.77%. Molecule Cc1ccc(S(=O)(=O)N2CCCCC2)cc1C(=O)N1CCN(CCO)CC1 has an inhibition of -15.1%. In the case of COC(=O)C(C(=O)Nc1cccc(Cl)c1C)C1CCCC1 (stereo not given), the inhibition was 2.59%. CCOC(=O)Cn1c(O)c(N=NC(=O)CNC(=O)Cc2ccccc2)c2ccccc21 gave an inhibition of 28.8%. With COc1cc(/C=N/NC(=O)c2cc(-c3ccccc3C)nc3ccccc23)cc(OC)c1O the inhibition was 76.5% (active). CCOC(=O)c1c(NC(=S)NC(=O)/C=C/c2cccs2)sc(C)c1C gave an inhibition of -3.37%. For O=C(NC1CCC(O)CC1)c1ccc(S(=O)(=O)NCc2ccco2)cc1 (stereo not given), the inhibition was 11.2%. CC(C=Cc1ccccc1)=NNS(=O)(=O)c1ccc([N+](=O)[O-])cc1 gave an inhibition of 25.4%. OCC(O)C1OCOC(C(O)CO)C1O (stereo not given) gave an inhibition of 3.51%. With Cc1nc(-c2ccccc2)sc1C(=O)/C=C/c1ccccc1 the inhibition was 31.8% (active). Molecule CC(C)[C@H](NC(=O)c1ccccc1F)C(=O)Nc1cccc(S(=O)(=O)N2CCOCC2)c1 has an inhibition of -3.11%. With O=C(CSc1ccc(/C=N/NC(=O)c2cccc(F)c2)o1)Nc1ccccc1 the inhibition was 33.1% (active). In the case of CC(C)c1cc(C(=O)O)n[nH]1, the inhibition was 8.57%. With Cc1ccc2cc(/C=N/NC(=O)[C@@H]3CCCN3)c(Cl)nc2c1 the inhibition was 33.2% (active). With O=C(NC1CC1)C1=C[C@H](c2coc3ccccc3c2=O)C[C@H](OCCCCO)O1 the inhibition was 1.68%. In the case of CCN(/N=C/c1ccc(N(C)C)cc1)c1nc2ccccc2[nH]1, the inhibition was 31.3% (active). In the case of COc1ccccc1CCNC(=O)CN1C(=O)NC2(CCCC2)C1=O, the inhibition was 7.91%. CCC1CCCCN1S(=O)(=O)Cc1ccccc1Cl (stereo not given) gave an inhibition of 0.61%. In the case of CC(=O)c1sc(NC(=O)C2=NN(c3ccccc3)C(=O)CC2)nc1C, the inhibition was 29.1%. Work on O=C(C[C@H]1C[C@H]2c3cc(NS(=O)(=O)c4ccc(F)cc4)ccc3O[C@H]2[C@H](CO)O1)NCc1cc(F)ccc1F yielded an inhibition of -2.37%. Molecule CC(C)CN(CC(C)C)C(=O)CN1c2cccc3cccc(c23)S1(=O)=O has an inhibition of -9.01%. Molecule CCOc1ccc(-n2c(SCC(=O)Nc3ccc(OC)cc3)nc3sc4c(c3c2=O)CCN(C)C4)cc1 has an inhibition of 19.9%. Work on Cc1cccc(CCNS(=O)(=O)c2ccc(S(=O)(=O)NC3CCCC3)cc2)c1 yielded an inhibition of 10.9%. In the case of CN(C)c1ccc(C=NCCc2ccc(S(N)(=O)=O)cc2)cc1, the inhibition was 54.4% (active). For CCOc1ccc(NC(=O)CN(C)CC(=O)NC(C)c2ccccc2)cc1OCC (stereo not given), the inhibition was 11%. With COCCn1cnnc1SCC(=O)Nc1cccc(S(=O)(=O)N2CCCCC2)c1 the inhibition was -5.42%. Molecule Cc1cc(C)nc(N/N=C/c2c(CO)cnc(C)c2O)n1 has an inhibition of 16.2%. With COc1ccc(/C=C(\NC(=O)c2ccccc2)C(=O)NCCN2CCOCC2)cc1OC the inhibition was 14.8%. With COCCNc1cc(NCCOC)c([N+](=O)[O-])cc1[N+](=O)[O-] the inhibition was 15.1%. Work on NS(=O)(=O)c1ccc(NC(=O)COC(=O)CCc2c[nH]c3ccccc23)cc1 yielded an inhibition of 4.09%. For C=CCNC(=S)/N=c1/ccccn1Cc1ccccc1, the inhibition was 33.6% (active). Molecule Cc1ccc(OCCCC(=O)Nc2ccc(N3CCOCC3)cc2)cc1 has an inhibition of -5.32%. Work on COc1ccc(OC)c(/C=N/NC(=O)c2ccc[n+](CC(=O)c3ccccc3)c2)c1 yielded an inhibition of 11.2%. Work on Cc1cccc(NC(=O)/C=C/c2ccc3c(c2)OCO3)n1 yielded an inhibition of 28.3%. With CC(CO)(CO)NC(=O)c1ccc(=O)[nH]n1 the inhibition was 8.64%. Molecule CCn1c(SCC(=O)Nc2ccc(Br)cc2)nc2sc3c(c2c1=O)CCN(C)C3 has an inhibition of 6.95%. In the case of COC(=O)c1c(-c2ccsc2)oc2ccc(-c3cc(OC)c(OC)c(OC)c3)cc12, the inhibition was 10.3%. For O=C(/C=C/c1ccco1)NC(=S)N1CCCCC1, the inhibition was 10.6%. Cc1ccc(C(=O)CN2C(=O)NC3(CCc4ccccc43)C2=O)c(C)c1 (stereo not given) showed an inhibition of -0.34%. With CCN(CC)C(=O)C1CCCN(Cc2cccc(Cl)c2)C1 (stereo not given) the inhibition was 11.3%. COc1ccc(-c2noc(C(C)NS(=O)(=O)c3ccc(NC(C)=O)cc3)n2)cc1 (stereo not given) gave an inhibition of -8.81%. Molecule O=C(CSc1nnc(-c2cccnc2)n1Cc1ccco1)c1ccc(Cl)c(Cl)c1 has an inhibition of -5.03%. COc1ccc(N(CC(=O)N/N=C/c2cccs2)S(=O)(=O)c2ccc(OC)c(OC)c2)cc1 showed an inhibition of 7.97%. COc1cc(OC)c(NS(=O)(=O)c2cn(C)cn2)cc1Cl showed an inhibition of -9.45%. With NC(N)=NCCCc1cn(CC(=O)N2CCNCC2)nn1 the inhibition was 1.79%. With O=C(N/N=C/c1ccc2c(c1)OCO2)c1ccc(Cn2cc([N+](=O)[O-])cn2)o1 the inhibition was 43.3% (active). With O=C1NC(=O)C(CCc2ccccc2)(c2ccccc2)N1 (stereo not given) the inhibition was 2.63%. For O=C(C[C@H]1C(=O)N(c2ccc(F)c(F)c2)C[C@@H]1Cc1ccccc1)Nc1ccccc1, the inhibition was -1.2%. Work on COCCN(CCOC)S(=O)(=O)c1ccc(C(=O)Nc2nc3c(s2)CCc2ccccc2-3)cc1 yielded an inhibition of 9.74%. For CN(C)CCn1c(=S)[nH]c2ccc(Cl)cc2c1=O, the inhibition was 32.9% (active). O=C(Cn1nnc(-c2ccccc2)n1)N/N=C/c1ccc(-c2ccc(Cl)cc2)o1 showed an inhibition of 11.2%. With O=c1c2ccccc2nc2n1C(CSCc1cccc(C(F)(F)F)c1)CS2 (stereo not given) the inhibition was 32.9% (active). For CCOC(=O)c1sc(=S)n(-c2cccc(OC)c2)c1N, the inhibition was 33.3% (active). Work on Cc1cc(=O)oc2c3c(cc(OCC(=O)NCCC(=O)N[C@@H](C)C(=O)O)c12)OC(C)(C)CC3 yielded an inhibition of 15.1%. With CN(CC1CCCO1)S(=O)(=O)c1ccc(C(=O)Nc2ccc(F)cc2)cc1 (stereo not given) the inhibition was 4.12%. Molecule COc1ccc([C@H]2CC(=O)C=C(/C=C/c3ccc(Cl)cc3)C2)cc1 has an inhibition of 2.59%. COc1ccc2oc(C(=O)OCC(=O)N(CC(C)C)c3c(N)n(Cc4ccccc4)c(=O)[nH]c3=O)c(C)c2c1 showed an inhibition of -3.6%. O=C(CNc1cccc(S(=O)(=O)N2CCCCC2)c1)Nc1ccccc1F gave an inhibition of 5.6%. CN(Cc1ccccc1)C(=O)C(=O)c1cn(CC(=O)N2CCCC2)c2ccccc12 gave an inhibition of 13.8%. C[C@H]1Cn2cnc(C(=O)N[C@@H](Cc3c[nH]c4ccccc34)C(=O)OC(C)(C)C)c2C(=O)N1 gave an inhibition of 7.22%. O=C(N/C(=C\c1ccc(O)cc1)C(=O)N1CCCCC1)c1ccccc1 showed an inhibition of 9.79%. In the case of Cc1ccc(C(=O)NNc2ncnc3ccccc23)cc1, the inhibition was 43.8% (active). For CNC(=S)N/N=C/c1ccc(OCc2ccccc2)c(Br)c1, the inhibition was 3.82%. Work on O=C(CN1CCN(S(=O)(=O)c2cc(Cl)ccc2Cl)CC1)c1ccc(O)c(O)c1 yielded an inhibition of 18.1%. In the case of COc1ccc2sc(-c3ccc(N(C)C)cc3)c(-c3ccc4cc[nH]c4c3)c2c1, the inhibition was 33.5% (active). In the case of COc1ccc(OC)c(/C=C/C(=O)c2ccc3c(c2)OCO3)c1, the inhibition was 7.32%. With O=C(CNC(=O)c1ccccc1Br)NNC(=O)c1cccs1 the inhibition was -3.45%. In the case of COc1ccc(/C=C2\SC(=O)N(CCC(=O)NCCCn3ccnc3)C2=O)cc1, the inhibition was 43.6% (active). In the case of COc1ccc([C@H]2CC(=O)C=C(c3ccc(C)cc3)C2)cc1, the inhibition was 13.4%. Molecule CN(C(=O)CCn1c(=S)oc2ccccc21)C1CCCCC1 has an inhibition of 2.6%. CC1Cc2ccccc2N1C(=O)c1cc2sccc2n1Cc1ccccc1 (stereo not given) showed an inhibition of -0.44%. For COCCCNC(=S)N(Cc1ccccc1)Cc1ccc(F)cc1, the inhibition was -5.1%. For COc1ccc(/C=C/C(=O)Nc2ccc(C34CC5CC(CC(O)(C5)C3)C4)cc2)cc1OC, the inhibition was 31% (active). In the case of CCNC(=S)NNC(=O)c1ccc2ncccc2c1, the inhibition was 7.57%. Work on NC(=O)CC(NC(=O)Cc1ccc(Br)cc1)c1ccc(NC2CC3CCC2C3)c([N+](=O)[O-])c1 (stereo not given) yielded an inhibition of -1.99%. With COc1ccc(/C=C2\SC(=O)N(CCC(=O)NC3CCS(=O)(=O)C3)C2=O)cc1 (stereo not given) the inhibition was 41% (active). Work on O=C(CCNC(=O)c1ccccc1)NN=Cc1ccc(Br)o1 yielded an inhibition of 8.77%. Work on CN(CC(=O)NCCc1ccc(S(N)(=O)=O)cc1)CC(=O)Nc1ccc(Cl)cc1 yielded an inhibition of 2.64%. With COc1cc(/C=N\Nc2nc(-c3cccs3)c(NC(C)=O)s2)ccc1O the inhibition was 34.8% (active). In the case of CCOC(=O)c1sc(NC(=O)C2CSC3(C)CCC(=O)N23)nc1C (stereo not given), the inhibition was 4.14%. For COc1ccc(/C=N/N=C/c2c[nH]c(=O)c(C#N)c2Nc2ccccc2)cc1, the inhibition was 50.2% (active).
